Results on 7 sequences are retold here after publication PMC7862700, “An all-to-all approach to the identification of sequence-specific readers for epigenetic DNA modifications on cytosine”.

Common to all, as to assay: DAPPL (digital affinity profiling via proximity ligation, sequencing); 10 mM Tris-HCl pH 7.5, 50 mM NaCl, 1 mM DTT, 4% glycerol, room temperature, 30 min; GST-TFs on glutathione beads, 16-mer random dsDNA library, 0.1% formaldehyde crosslink after washing; high values mean tight binding
Conditions in all cases: protein: recombinant; tags: N-terminal GST; dsDNA, one strand shown

One experiment concerns the target T1, FLI1 (Homo sapiens, UniProt Q01543 1-452).
T1 sequence: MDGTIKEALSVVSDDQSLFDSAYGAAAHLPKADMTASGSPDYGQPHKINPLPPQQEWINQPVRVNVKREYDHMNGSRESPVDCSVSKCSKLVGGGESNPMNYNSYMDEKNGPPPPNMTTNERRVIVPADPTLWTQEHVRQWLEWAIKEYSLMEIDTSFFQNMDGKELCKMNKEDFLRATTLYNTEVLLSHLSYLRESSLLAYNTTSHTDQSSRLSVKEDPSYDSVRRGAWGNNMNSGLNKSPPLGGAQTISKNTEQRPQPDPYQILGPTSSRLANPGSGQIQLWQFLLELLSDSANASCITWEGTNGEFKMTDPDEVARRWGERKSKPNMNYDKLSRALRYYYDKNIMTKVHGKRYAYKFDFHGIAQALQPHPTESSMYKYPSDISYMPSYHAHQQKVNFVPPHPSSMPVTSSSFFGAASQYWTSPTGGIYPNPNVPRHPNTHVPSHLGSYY
In a few lines:
(§1)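 Binding signal is defined as a hexamer's read frequency for one factor over its frequency for the tag-only sample. To obtain reads, GST-fused human transcription factors were expressed in yeast, captured on glutathione beads, barcoded with DNA and pooled with that sample. Pools met 200 nmole of a 16-mer random double-stranded DNA library in Tris/NaCl/DTT/glycerol buffer for 30 min at room temperature before washing, 0.1% formaldehyde crosslinking, proximity ligation (BsaI/T4 ligase, 1 h, 37 °C), PCR and Illumina NextSeq500 sequencing.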

The target of the next experiment is T2, ELK1 (Homo sapiens, UniProt P19419 1-428).
T2 sequence: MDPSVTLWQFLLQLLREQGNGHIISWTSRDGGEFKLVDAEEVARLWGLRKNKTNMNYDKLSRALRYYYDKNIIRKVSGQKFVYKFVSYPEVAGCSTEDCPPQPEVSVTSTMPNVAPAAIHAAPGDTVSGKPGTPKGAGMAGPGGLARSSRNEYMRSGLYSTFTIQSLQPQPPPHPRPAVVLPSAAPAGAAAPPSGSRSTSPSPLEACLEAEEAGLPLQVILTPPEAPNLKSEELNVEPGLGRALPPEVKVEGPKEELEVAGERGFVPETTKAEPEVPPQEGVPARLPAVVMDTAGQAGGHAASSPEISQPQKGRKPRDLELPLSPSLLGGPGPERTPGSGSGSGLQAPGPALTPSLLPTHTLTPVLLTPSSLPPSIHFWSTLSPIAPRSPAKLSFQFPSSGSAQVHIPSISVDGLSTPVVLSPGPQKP
In short, it runs like this: as §1

In the next experiment the target is T3, GABPA (Homo sapiens, UniProt Q06546 1-454).
T3 sequence: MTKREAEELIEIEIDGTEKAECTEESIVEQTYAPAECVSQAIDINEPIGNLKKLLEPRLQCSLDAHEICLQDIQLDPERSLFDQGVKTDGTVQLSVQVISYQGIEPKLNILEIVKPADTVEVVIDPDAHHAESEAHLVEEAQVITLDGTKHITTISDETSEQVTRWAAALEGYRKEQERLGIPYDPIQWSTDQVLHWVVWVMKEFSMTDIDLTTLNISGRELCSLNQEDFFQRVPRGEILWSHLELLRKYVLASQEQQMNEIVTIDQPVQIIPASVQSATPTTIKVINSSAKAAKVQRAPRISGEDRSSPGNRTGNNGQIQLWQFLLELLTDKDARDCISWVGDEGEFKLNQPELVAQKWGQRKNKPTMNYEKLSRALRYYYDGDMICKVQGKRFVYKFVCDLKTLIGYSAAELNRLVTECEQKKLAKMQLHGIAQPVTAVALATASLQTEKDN
In a few lines:
as §1

For a further experiment, the target named is T4, ERG (Homo sapiens, UniProt P11308 1-479).
T4 sequence: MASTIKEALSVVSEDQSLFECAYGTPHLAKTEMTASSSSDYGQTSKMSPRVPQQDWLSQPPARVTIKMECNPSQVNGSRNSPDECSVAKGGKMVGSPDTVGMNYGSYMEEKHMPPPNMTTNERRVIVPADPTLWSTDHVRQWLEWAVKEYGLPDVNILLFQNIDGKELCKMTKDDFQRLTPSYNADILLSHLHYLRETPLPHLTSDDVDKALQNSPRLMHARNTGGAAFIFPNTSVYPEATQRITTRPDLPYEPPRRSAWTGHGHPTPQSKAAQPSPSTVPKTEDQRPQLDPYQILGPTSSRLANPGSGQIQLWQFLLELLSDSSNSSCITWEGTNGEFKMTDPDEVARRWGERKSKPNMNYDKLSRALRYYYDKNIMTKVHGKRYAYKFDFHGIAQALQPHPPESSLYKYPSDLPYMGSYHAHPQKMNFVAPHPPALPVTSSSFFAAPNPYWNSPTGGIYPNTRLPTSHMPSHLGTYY
In a few lines: as §1

In another experiment the target is ELF1 (Homo sapiens, UniProt P32519 1-619). In a few lines:
as §1

The target of a further experiment is T5, EHF (Homo sapiens, UniProt Q9NZC4 1-300).
T5 sequence: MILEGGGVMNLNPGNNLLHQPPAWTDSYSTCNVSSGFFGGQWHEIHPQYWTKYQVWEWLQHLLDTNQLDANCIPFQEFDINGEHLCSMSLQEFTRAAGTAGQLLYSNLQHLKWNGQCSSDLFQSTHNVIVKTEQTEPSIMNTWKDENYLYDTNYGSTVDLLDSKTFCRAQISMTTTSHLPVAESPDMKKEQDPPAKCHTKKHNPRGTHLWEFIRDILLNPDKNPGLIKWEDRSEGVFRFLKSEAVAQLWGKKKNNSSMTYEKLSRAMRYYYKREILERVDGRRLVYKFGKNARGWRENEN
In short, it runs like this:
as §1

The next experiment deals with SPI1 (Homo sapiens, UniProt P17947 1-270). In a few lines:
as §1

For another experiment, the target named is SPIB (Homo sapiens, UniProt Q01892 1-262). In short, it runs like this: as §1
Sequence of SPIB (Q01892 whole entry): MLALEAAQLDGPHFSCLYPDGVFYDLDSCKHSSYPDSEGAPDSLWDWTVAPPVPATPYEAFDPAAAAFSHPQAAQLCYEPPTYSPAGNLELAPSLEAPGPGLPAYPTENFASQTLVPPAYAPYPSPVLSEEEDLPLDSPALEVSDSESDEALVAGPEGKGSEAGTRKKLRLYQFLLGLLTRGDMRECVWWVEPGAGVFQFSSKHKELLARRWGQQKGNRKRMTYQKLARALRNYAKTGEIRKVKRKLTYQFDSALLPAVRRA
Another experiment concerns the target T6, ELK3 (Homo sapiens, UniProt P41970 1-407).
T6 sequence: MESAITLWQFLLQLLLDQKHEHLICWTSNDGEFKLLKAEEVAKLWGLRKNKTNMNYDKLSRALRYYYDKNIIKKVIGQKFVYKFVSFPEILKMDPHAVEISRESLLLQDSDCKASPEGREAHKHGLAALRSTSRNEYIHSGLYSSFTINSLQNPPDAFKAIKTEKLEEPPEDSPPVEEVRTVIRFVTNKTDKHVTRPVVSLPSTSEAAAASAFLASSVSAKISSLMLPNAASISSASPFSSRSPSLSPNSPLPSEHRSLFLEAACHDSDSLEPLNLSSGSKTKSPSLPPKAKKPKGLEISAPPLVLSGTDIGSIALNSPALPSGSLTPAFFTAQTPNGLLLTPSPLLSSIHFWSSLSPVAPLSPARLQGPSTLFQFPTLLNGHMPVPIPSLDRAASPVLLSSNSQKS
In a few lines:
as §1

Sequence of ELF1 (P32519 whole entry): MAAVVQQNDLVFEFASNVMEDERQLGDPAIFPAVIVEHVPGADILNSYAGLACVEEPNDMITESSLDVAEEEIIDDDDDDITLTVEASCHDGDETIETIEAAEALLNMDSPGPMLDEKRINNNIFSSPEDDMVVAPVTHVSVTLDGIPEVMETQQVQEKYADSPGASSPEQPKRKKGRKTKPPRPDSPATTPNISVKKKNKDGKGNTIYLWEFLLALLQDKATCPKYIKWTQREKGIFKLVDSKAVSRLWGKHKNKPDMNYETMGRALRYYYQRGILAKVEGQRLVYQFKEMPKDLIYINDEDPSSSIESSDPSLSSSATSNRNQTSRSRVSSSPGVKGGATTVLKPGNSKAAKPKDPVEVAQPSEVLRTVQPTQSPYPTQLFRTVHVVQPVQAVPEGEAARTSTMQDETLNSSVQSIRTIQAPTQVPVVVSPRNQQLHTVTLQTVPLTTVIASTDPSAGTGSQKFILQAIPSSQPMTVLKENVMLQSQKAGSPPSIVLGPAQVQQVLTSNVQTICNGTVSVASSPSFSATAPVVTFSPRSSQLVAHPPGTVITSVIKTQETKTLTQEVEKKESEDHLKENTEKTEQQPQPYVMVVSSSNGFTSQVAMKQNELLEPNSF

For TCGACA, the binding signal in the experiment with FLI1 was 1.38 fold enrichment (6-mer frequency, TF over GST control); with ELK1, 1.27 fold enrichment (6-mer frequency, TF over GST control); with GABPA it was 1.43 fold enrichment (6-mer frequency, TF over GST control); with ERG, 1.35 fold enrichment (6-mer frequency, TF over GST control); in the experiment with ELF1 it was 1.38 fold enrichment (6-mer frequency, TF over GST control); with EHF, 1.21 fold enrichment (6-mer frequency, TF over GST control). Further, the binding signal with SPI1 is 1.28 fold enrichment (6-mer frequency, TF over GST control); with SPIB, 1.25 fold enrichment (6-mer frequency, TF over GST control); in the experiment with ELK3, 1.35 fold enrichment (6-mer frequency, TF over GST control).
Turning to TATCTT, the binding signal with FLI1 is 1.46 fold enrichment (6-mer frequency, TF over GST control); in the experiment with ELK1, 1.31 fold enrichment (6-mer frequency, TF over GST control); in the experiment with GABPA, 1.38 fold enrichment (6-mer frequency, TF over GST control); with ERG, 1.26 fold enrichment (6-mer frequency, TF over GST control); in the experiment with ELF1 it was 1.36 fold enrichment (6-mer frequency, TF over GST control); with EHF, 1.3 fold enrichment (6-mer frequency, TF over GST control). In addition, the binding signal in the experiment with SPI1 is 1.3 fold enrichment (6-mer frequency, TF over GST control); with SPIB, 1.28 fold enrichment (6-mer frequency, TF over GST control); in the experiment with ELK3 it was 1.24 fold enrichment (6-mer frequency, TF over GST control).
With TGTAAT, the binding signal is 1.27 fold enrichment (6-mer frequency, TF over GST control) in the experiment with FLI1; 1.2 fold enrichment (6-mer frequency, TF over GST control) in the experiment with ELK1; 1.2 fold enrichment (6-mer frequency, TF over GST control) with GABPA; 1.2 fold enrichment (6-mer frequency, TF over GST control) with ERG; 1.18 fold enrichment (6-mer frequency, TF over GST control) with ELF1; 1.15 fold enrichment (6-mer frequency, TF over GST control) in the experiment with EHF. Further, the binding signal is 1.15 fold enrichment (6-mer frequency, TF over GST control) in the experiment with SPI1; 1.25 fold enrichment (6-mer frequency, TF over GST control) with SPIB; 1.26 fold enrichment (6-mer frequency, TF over GST control) with ELK3.
Turning to TTTGCA, the binding signal with FLI1 is 1.27 fold enrichment (6-mer frequency, TF over GST control); with ELK1, 1.33 fold enrichment (6-mer frequency, TF over GST control); with GABPA it was 1.34 fold enrichment (6-mer frequency, TF over GST control); with ERG it was 1.29 fold enrichment (6-mer frequency, TF over GST control); with ELF1, 1.32 fold enrichment (6-mer frequency, TF over GST control); with EHF it was 1.19 fold enrichment (6-mer frequency, TF over GST control). Moreover, the binding signal is 1.22 fold enrichment (6-mer frequency, TF over GST control) with SPI1; 1.29 fold enrichment (6-mer frequency, TF over GST control) with SPIB; 1.32 fold enrichment (6-mer frequency, TF over GST control) with ELK3.
For the sequence ACCTTA, the binding signal in the experiment with FLI1 is 1.34 fold enrichment (6-mer frequency, TF over GST control); with ELK1, 1.24 fold enrichment (6-mer frequency, TF over GST control); with GABPA, 1.19 fold enrichment (6-mer frequency, TF over GST control); with ERG, 1.3 fold enrichment (6-mer frequency, TF over GST control); with ELF1, 1.2 fold enrichment (6-mer frequency, TF over GST control); in the experiment with EHF, 1.24 fold enrichment (6-mer frequency, TF over GST control). For the same sequence, the binding signal in the experiment with SPI1 is 1.24 fold enrichment (6-mer frequency, TF over GST control); with SPIB, 1.21 fold enrichment (6-mer frequency, TF over GST control); in the experiment with ELK3, 1.13 fold enrichment (6-mer frequency, TF over GST control).
As for CCTATA, the binding signal in the experiment with FLI1 is 1.35 fold enrichment (6-mer frequency, TF over GST control); with ELK1, 1.29 fold enrichment (6-mer frequency, TF over GST control); with GABPA, 1.42 fold enrichment (6-mer frequency, TF over GST control); with ERG it was 1.3 fold enrichment (6-mer frequency, TF over GST control); with ELF1 it was 1.39 fold enrichment (6-mer frequency, TF over GST control); with EHF, 1.28 fold enrichment (6-mer frequency, TF over GST control). Besides, the binding signal is 1.28 fold enrichment (6-mer frequency, TF over GST control) with SPI1; 1.34 fold enrichment (6-mer frequency, TF over GST control) in the experiment with SPIB; 1.32 fold enrichment (6-mer frequency, TF over GST control) with ELK3.
Consider CTGGAT, for which the binding signal with FLI1 was 1.31 fold enrichment (6-mer frequency, TF over GST control); with ELK1 it was 1.19 fold enrichment (6-mer frequency, TF over GST control); with GABPA it was 1.38 fold enrichment (6-mer frequency, TF over GST control); with ERG it was 1.38 fold enrichment (6-mer frequency, TF over GST control); with ELF1, 1.36 fold enrichment (6-mer frequency, TF over GST control); with EHF, 1.32 fold enrichment (6-mer frequency, TF over GST control). For the same sequence, the binding signal was 1.25 fold enrichment (6-mer frequency, TF over GST control) with SPI1; 1.36 fold enrichment (6-mer frequency, TF over GST control) with SPIB; 1.31 fold enrichment (6-mer frequency, TF over GST control) in the experiment with ELK3.
